Screening data deposited in PubChem BioAssay by National Center for Advancing Translational Sciences (NCATS).
Only some compounds are listed: those with a hit (about 7.3% of all), similar ones and a draw of the others.
FMDV antiviral: High Throughput Screening for Foot and Mouth Disease Virus Antivirals. 410,000 tested, 1.2% active. Potency, µM (doses to about 57.9 µM), without a hit: at the highest dose activity change, negative = inhibition, usual class: inhibitors. FMDV antiviral cell-based qHTS. AID 1159524, 2015; calls by dose curve; tested in HEK293T cells; note: read-out not given here; potency is the fitted concentration of half-maximal effect; nearly all actives have a fitted effect of over 45% in size
HCMV inh: qHTS Assay for inhibitors of the human cytomegalovirus (HCMV); HFF cells, HCMV-luciferase reporter, 72 h; active compounds read low; activity change, negative = inhibition, % at 57.5 µM; 410,000 tested, 4.5% active; in the data active = activity change below about -60%; inconclusive = no clear call, values can overlap the other calls; inactive = above about -39%
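Luciferase read-out from HCMV-luciferase-infected HFFs (MOI 1 PFU/cell) 72 h post infection at 37C; compounds added after 16 h cell attachment; activity normalized between buffer-only basal and Salinomycin (10uM) inhibitor controls.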
VACV Venus inh: qHTS for Stage-Specific Inhibitors of Vaccinia Orthopoxvirus: Venus Reporter Primary qHTS. 330,000 tested, 0.46% active. Potency, µM (series often up to 36.5 µM), for inactives: top-dose activity change, negative = inhibition, actives largely listed as inhibitors. Vaccinia virus Venus reporter expression, fluorescence; calls by dose curve; tested in A549 cells; note: potency is the fitted concentration of half-maximal effect; nearly all actives have a fitted effect of over 30% in size
Vaccinia mCherry: qHTS for Stage-Specific Inhibitors of Vaccinia Orthopoxvirus: mCherry Reporter Primary qHTS. Vaccinia virus mCherry reporter infection, fluorescence. Potency, µM (titrated, usually from 36.5 µM), without a hit: at the highest dose activity change, negative = inhibition, usual class: inhibitors. 310,000 tested, 0.63% active; calls by dose curve; tested in A549 cells; note: potency is the fitted concentration of half-maximal effect; nearly all actives have a fitted effect of over 35% in size
HCV inhibitor: qHTS Assay for Inhibitors of Hepatitis C Virus (HCV) | Huh7.5.1 HCVcc-Cre infection, luciferase reporter, 44 h | Potency, µM (top dose mostly 41.8 µM), without a hit: top-dose activity change, negative = inhibition, most hits filed as inhibitors | 340,000 tested, 3.4% active; active = well fitted inhibition curve with a large enough effect; inconclusive = small, poorly fitted or top-dose-only effect, or another doubt; inactive = no such curve, though single readings can be large or run the other way; note: potency is the fitted concentration of half-maximal effect
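A cell-based infection assay in which seeded cells (1,000 per well) receive test compound after 4 h, are inoculated with HCVcc-Cre at approximately 0.5 moi, and are incubated 44 h before luminescence detection.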
Numbers without * were called inactive; i = inactive; ? = inconclusive; / = not tested or not shown; + = active, no number; ! = a repeat was not active; [ ] = remark or other dose. % is set by controls: 0 for no effect and ±100 for the full control effect.

SMILES	FMDV antiviral	HCMV inh	VACV Venus inh	Vaccinia mCherry	HCV inhibitor
O=C(Nc1ccccc1C(=O)OCC(=O)c1c[nH]c2ccccc12)c1ccco1	-7.0%	14.7	-17.5%	-12.6%	?
COc1cccc(NC(=O)Cn2nc(C)c3c(C)n(-c4ccccc4)nc3c2=O)c1	-7.2%	?	-13.8%	-13.9%	/
COc1ccc(-n2ncc(C(=O)Nc3ccc4c(c3)OCCO4)c2C2CCN(C(=O)OC(C)(C)C)CC2)cc1	-7.5%	+	-17.2%	-21.3%	/
CCC1=NN2C(=N)/C(=C\c3cccn3-c3ccc(Cl)cc3)C(=O)N=C2S1	-18.3%	-81.1*	8.5%	-0.6%	?
Cc1ccccc1CN1C(=O)C(O)(CC(=O)c2cccc(Br)c2)c2ccccc21 (configuration not stated)	-22.9%	?	-10.7%[7.34 µM]	-11.0%[7.34 µM]	/
Cc1ccc(C(=O)N/C(=C\c2ccco2)C(=O)NCCN2CCOCC2)cc1	-13.5%	?	-5.2%	-1.6%	3.3%
O=C(/C=C/c1cccc(Cl)c1)OCC(=O)c1ccc[nH]1	-11.1%	-4.5	-14.9%	-2.7%	/
Cc1ccc(N(C(=O)c2snc(C(N)=O)c2N)C(C(=O)NC2CCCC2)c2ccco2)cc1 (configuration not stated)	-14.7%	-71.3*	-23.4%	-15.3%	-21.0%
O=S(=O)(c1cccc(Cl)c1)N1CCCC1	6.8%	-106.7*	/	/	13.5%
N=C(N)c1ccc(OCCCCCOc2ccc(C(=N)N)cc2)cc1	?	-88.6*	-29.1%	?	2.24µM*!
CCOC(=O)N1CCC(NC(=O)C2CCN(c3nc(-c4ccc(OC)cc4)no3)CC2)CC1	?	-65.3*	/	/	?
CC(=O)Oc1ccc(C2=Cc3ccc(OC(C)=O)cc3OC2C)cc1 (configuration not stated)	7.1%	?	-16.2%	10µM*	?
COc1nccnc1NS(=O)(=O)c1ccc(N)cc1	-14.6%	16.9	/	/	11.1%
COc1cc2c(NC3CCN(C)CC3)nc(N3CCCN(C)CC3)nc2cc1OCCCN(C)C	/	/	?	-24.2%	/
O=[N+]([O-])c1cccc(CN2CCN(Cc3ccc(Br)cc3)CC2)c1	?	-73.5*	/	/	22.4µM*
CCOC(=O)C1CCC(CN(Cc2ccc(Cl)cc2)S(=O)(=O)c2ccc(F)c(C(=O)Nc3cccc(F)c3)c2)CC1 (configuration not stated)	0.0%	15.9	1.7%	-9.4%	/
CCOc1cc2[nH]c(=O)n(CCCCC(=O)N3CCN(c4cccc(Cl)c4)CC3)c(=O)c2cc1OCC	25.1µM*	6.7	?	?	/
Cn1ccc2cc(NC(=O)Nc3cccnc3)ccc21	26.7%	-100.4*	-12.3%	-17.2%	?
CSc1ccc(Cl)c(C(=O)Nc2ccc(Cl)cn2)c1	-2.1%	?	-12.9%	-12.5%	-19.1%
Cc1ccc(-n2nc3c(=O)n(CCCC(=O)NCc4ccccc4Cl)nc(C)c3c2C)cc1	-14.4%	?	/	/	5.4%
CCOc1ccccc1NC(=O)c1nc(S(=O)(=O)Cc2cccc(C)c2)ncc1Cl	14.1µM*	-112.7*	-25.4%	-23.7%	2.82µM*
CN(C(=O)CSc1nc2ccc(NC(=O)c3cccc(F)c3)cc2s1)c1ccccc1	?	-74.6*	-29.2%	-8.9%	/
CN(C)c1ccc(CNc2ncc(Br)cc2Br)cc1	24.0%	-5.6	-14.9%	-20.6%	-7.8%
CCOc1ccccc1CNCc1c(C(=O)O)c(C)n(Cc2ccc(Cl)cc2)c1C	16.7%	10.1	-8.6%	-6.1%	/
Cc1ccccc1OC1C(=O)N(Cc2ccc3c(c2)OCO3)C1c1sccc1C (configuration not stated)	-29.9%	-70.6*	?	-20.4%	?
SMILES	FMDV antiviral	HCMV inh	VACV Venus inh	Vaccinia mCherry	HCV inhibitor
CSc1nc(Sc2ccccc2)c2ccccc2n1	-11.2%	-19.7	3.0%	-1.0%	4.47µM*
Cc1ccc2c(c1)-n1c(nc3cc(F)ccc3c1=O)C(Cc1ccc(O)cc1)NC2=O (configuration not stated)	/	16.2	/	/	10.0%
O=C(NCc1ccc(F)c(F)c1)c1cnc(N2CCN(Cc3ccccc3)C2=O)s1	/	-32.1	/	/	/
COc1ccc(-c2c3c(nc4sc5c(=O)[nH]c(C)nc5c24)CCC3)cc1	0.0%	-88.4*	-8.9%	/	3.7%
CCc1nc2ccc(C(=O)NCc3ccc4c(c3)OCO4)cn2c1N(C)Cc1ccc(OC)cc1	-18.5%	-19.6	-5.5%	-22.0%	/
Cc1cc(-c2ccc(S(=O)(=O)Nc3cccc(Cl)c3C)cc2)on1	2.6%	?	?	?	/
Cn1cc(CCC(=O)NCCCc2ccccc2)c2ccccc21	-11.0%	4.2	-14.2%	i	-10.3%
